From PubChem BioAssay
Mtb bLac sens = beta-lactam sensitization of Mtb H37Rv | M. tuberculosis H37Rv growth with meropenem, percent inhibition | inhibition, % at 25 µM | actives 0.27% (n = 330,000); call rule not given here;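 also: growth measured after seven days incubation then overnight dye step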
RecA splice inh = inhibitors of M. tuberculosis RecA intein splicing; P9WHJ3; cell-free RecA intein splicing, fluorescence; inhibition, % (no concentration beside the values); actives 0.75% (n = 290,000); AID 2221; in the data active = inhibition above about 30%; inconclusive = no clear call, values can overlap the other calls
FBA Mtb inh = inhibits M. tuberculosis FBA enzyme; P9WQA3; purified M. tuberculosis FBA, fluorescence read-out; inhibition, % at 1 µM; actives 2.3% (n = 360,000); AID 588726; in the data active = inhibition above about 27%
Mtb UGM inh = blocks M. tuberculosis UGM enzyme | inhibition, % at 10 µM | purified UGM, fluorescence polarization probe displacement | actives 0.06% (n = 320,000) | P9WIQ1; in the data active = inhibition above about 10%, passing the limit was not always enough; inconclusive = no clear call, values can overlap the other calls
GDH-TPI inh = GDH-TPI coupled enzyme inhibition counter-screen. AID 588335. GDH-TPI coupled enzyme counterscreen, NADH absorbance. actives 1.2% (n = 360,000). inhibition, % at 4.8 µM; in the data active = inhibition above about 30%
Rv3671c protease = Rv3671c (M. tuberculosis) protease inhibition | inhibition, % at 5.96 µM | AID 2606 | P9WHR9 | actives 0.048% (n = 320,000); in the data active = inhibition above about 38%;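 also: extracellular domain of Rv3671c used as enzyme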
Target sequence (P9WHR9 whole entry, looked up, the tested form may be a part): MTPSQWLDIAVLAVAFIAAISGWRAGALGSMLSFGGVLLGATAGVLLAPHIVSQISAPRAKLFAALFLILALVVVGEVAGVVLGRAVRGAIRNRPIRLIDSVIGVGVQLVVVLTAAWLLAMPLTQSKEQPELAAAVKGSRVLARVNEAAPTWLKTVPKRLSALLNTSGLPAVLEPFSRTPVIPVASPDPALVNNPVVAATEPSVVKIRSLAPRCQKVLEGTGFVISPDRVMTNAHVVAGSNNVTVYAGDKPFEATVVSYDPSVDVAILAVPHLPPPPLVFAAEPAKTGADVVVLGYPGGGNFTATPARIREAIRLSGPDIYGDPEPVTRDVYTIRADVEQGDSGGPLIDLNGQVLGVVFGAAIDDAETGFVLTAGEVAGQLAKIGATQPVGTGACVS
Numbers stand for hits. Rows were chosen to be rich in hits. Some 4% of all compounds tested hit in one or more screens of this group.

How did C=CCNc1ncnc2c1ncn2[C@H]1CN(C2CCCC2)C[C@@H](CO)O1 do in these assays?
FBA Mtb inh: inactive; GDH-TPI inh: inactive

Results for CCn1cc(/C=C(\NC(=O)c2ccc(OC)c(OC)c2)C(=O)NCCCN2CCOCC2)c2ccccc21 ?
RecA splice inh: inactive; FBA Mtb inh: inactive; GDH-TPI inh: 41

Results for Cc1ccc(SCc2[nH]nc3c2C(c2cccnc2)C(C#N)=C(N)O3)cc1 (stereo unspecified) ?
Mtb bLac sens: inactive; RecA splice inh: inactive; FBA Mtb inh: inactive; Mtb UGM inh: inactive; GDH-TPI inh: inactive; Rv3671c protease: inactive

What do the screens show for `NC(=O)C1CCN(c2oc(-c3ccc(F)cc3)nc2S(=O)(=O)c2ccccc2)CC1`?
Mtb bLac sens: inactive; FBA Mtb inh: inactive; Mtb UGM inh: inactive; GDH-TPI inh: inactive; Rv3671c protease: inactive

What do the screens show for `COC(=O)C1=C(C)OC(N)=C(C#N)C1c1c(C)nn(-c2ccccc2)c1Cl` (stereo unspecified)?
Mtb bLac sens: inactive; RecA splice inh: inactive; FBA Mtb inh: inactive; Mtb UGM inh: inactive; GDH-TPI inh: inactive; Rv3671c protease: inactive

Results for Cc1ccc(C)c(NC(=O)/C(C#N)=C/c2ccc[nH]2)c1 ?
Mtb bLac sens: inactive; RecA splice inh: inactive; FBA Mtb inh: inactive; Mtb UGM inh: inactive; GDH-TPI inh: 31.3; Rv3671c protease: inactive

How did Cc1ccccc1OCC(=O)OCC(=O)NC1CC1 do in these assays?
Mtb bLac sens: inactive; FBA Mtb inh: inactive; Mtb UGM inh: inactive; GDH-TPI inh: inactive; Rv3671c protease: inactive

How did COc1ccc(-c2cc3nc(-c4ccccc4)cc(N4CCC5(CC4)OCCO5)n3n2)cc1 do in these assays?
Mtb bLac sens: inactive; RecA splice inh: inactive; FBA Mtb inh: 27.6; Mtb UGM inh: inactive; GDH-TPI inh: inactive; Rv3671c protease: inactive

Results for O=C(O)c1cccc(Cn2c(Cl)c(/C=N/NC(=O)c3ccccc3Cl)sc2=O)c1 ?
Mtb bLac sens: inactive; RecA splice inh: inactive; FBA Mtb inh: inactive; Mtb UGM inh: inactive; GDH-TPI inh: 41; Rv3671c protease: inactive

Results for O=C(O)COc1ccccc1/C=N/NC(=O)c1ccc(F)cc1 ?
Mtb bLac sens: inactive; RecA splice inh: inactive; FBA Mtb inh: inactive; Mtb UGM inh: inactive; GDH-TPI inh: 46; Rv3671c protease: inactive

How did C=CCN1C(=NC(=O)COc2ccc(Cl)cc2)SC2CS(=O)(=O)CC21 (stereo unspecified) do in these assays?
Mtb bLac sens: inactive; RecA splice inh: inactive; FBA Mtb inh: inactive; Mtb UGM inh: inactive; GDH-TPI inh: inactive; Rv3671c protease: inactive

Results for O=C(CN1CCN(c2cccc(Cl)c2)CC1)c1ccc(O)cc1O ?
Mtb bLac sens: inactive; RecA splice inh: inactive; FBA Mtb inh: inactive; Mtb UGM inh: inactive; GDH-TPI inh: 31; Rv3671c protease: inactive

What do the screens show for `O=c1c2c(nc3c(-c4cccc5ccccc45)c[nH]n13)CCC2`?
Mtb bLac sens: inactive; RecA splice inh: inactive; FBA Mtb inh: 129.4; Mtb UGM inh: inactive; GDH-TPI inh: inactive; Rv3671c protease: inactive

Results for CN(C)Cc1ccccc1-c1cccc2nccn12 ?
FBA Mtb inh: 142; GDH-TPI inh: inactive

Results for CCCCOCCCn1c(N)c(C(=O)OC(C)COC)c2nc3ccccc3nc21 (stereo unspecified) ?
Mtb bLac sens: inactive; RecA splice inh: inactive; FBA Mtb inh: 120.5; Mtb UGM inh: inactive; GDH-TPI inh: inactive; Rv3671c protease: inactive

Results for O=C(Nc1ccc(Cl)cn1)c1cccc(S(=O)(=O)N2CCCCCC2)c1 ?
FBA Mtb inh: inactive; GDH-TPI inh: inactive

What do the screens show for `COc1ccc(C2Nc3ccccc3C(=O)N2Cc2ccco2)cc1CN1C(=O)c2ccccc2C1=O` (stereo unspecified)?
Mtb bLac sens: inactive; RecA splice inh: inactive; FBA Mtb inh: inactive; Mtb UGM inh: inactive; GDH-TPI inh: inactive; Rv3671c protease: inactive

How did COc1ccc(C2CC(c3ccccc3)=NN2c2ccc(S(N)(=O)=O)cc2)cc1 (stereo unspecified) do in these assays?
Mtb bLac sens: inactive; RecA splice inh: inactive; FBA Mtb inh: active; Mtb UGM inh: inactive; GDH-TPI inh: inactive; Rv3671c protease: inactive

Results for COc1ccc(C(=O)N2CCCCC2c2cc(C(=O)NCc3cccnc3)no2)cc1 (stereo unspecified) ?
FBA Mtb inh: inactive; GDH-TPI inh: inactive

How did Cc1ccccc1-n1c(C)cc(/C=N/NC(=O)c2ccncc2)c1C do in these assays?
Mtb bLac sens: inactive; RecA splice inh: inactive; FBA Mtb inh: inactive; Mtb UGM inh: inactive; GDH-TPI inh: 31; Rv3671c protease: inactive

How did CCCCc1cc(=O)oc2cc(OCC(=O)N3CCC(C(N)=O)CC3)ccc12 do in these assays?
Mtb bLac sens: inactive; RecA splice inh: inactive; FBA Mtb inh: inactive; Mtb UGM inh: inactive; GDH-TPI inh: inactive; Rv3671c protease: inactive

What do the screens show for `Cc1nn(-c2ccc(Cl)cc2)c(Cl)c1/C=N/NC(=O)c1ccc(NS(=O)(=O)c2cccs2)cc1`?
Mtb bLac sens: inactive; RecA splice inh: inactive; FBA Mtb inh: inactive; Mtb UGM inh: inactive; GDH-TPI inh: 32; Rv3671c protease: inactive

Results for COc1ccccc1/C=N/NC(=O)c1[nH]c(C)c(C(=O)N/N=C/c2ccccc2OC)c1C ?
Mtb bLac sens: inactive; RecA splice inh: inactive; FBA Mtb inh: inactive; Mtb UGM inh: inactive; GDH-TPI inh: 54; Rv3671c protease: inactive

What do the screens show for `CCOc1ccc(-c2c(C(=O)N/N=C/c3c[nH]c4ccccc34)nnn2-c2nonc2N)cc1`?
Mtb bLac sens: inactive; RecA splice inh: inactive; FBA Mtb inh: inactive; Mtb UGM inh: inactive; GDH-TPI inh: 40; Rv3671c protease: inactive

What do the screens show for `O=C(c1ccccc1)c1ccc(C(=O)N2CCN(c3ccc(O)cc3)CC2)cc1`?
Mtb bLac sens: inactive; FBA Mtb inh: inactive; Mtb UGM inh: inactive; GDH-TPI inh: inactive; Rv3671c protease: inactive

Results for Cn1c(-c2ccc[nH]c2=O)nc2cc(Cl)ccc21 ?
Mtb bLac sens: inactive; RecA splice inh: inactive; FBA Mtb inh: 137.3; Mtb UGM inh: inactive; GDH-TPI inh: inactive; Rv3671c protease: inactive

What do the screens show for `CC(C)N(C(=O)[C@H]1CC(CC(=O)NCCc2ccccn2)C(=O)N2CCc3c([nH]c4ccccc34)[C@]12C)C(C)C` (stereo partly specified)?
Mtb bLac sens: inactive; FBA Mtb inh: inactive; Mtb UGM inh: inactive; GDH-TPI inh: inactive; Rv3671c protease: inactive

Results for COCCCN1C(=O)C(CC(=O)NCc2ccco2)CC(C(=O)N(C)C)=C1C (stereo unspecified) ?
FBA Mtb inh: inactive; GDH-TPI inh: inactive

What do the screens show for `Fc1ccc(-c2cn3ccccc3n2)cc1`?
Mtb bLac sens: inactive; RecA splice inh: inactive; FBA Mtb inh: inactive; Mtb UGM inh: inactive; GDH-TPI inh: inactive; Rv3671c protease: inactive

How did O=C(N/N=C/c1ccc(O)cc1)c1ccc(COc2cc(Cl)ccc2Cl)o1 do in these assays?
Mtb bLac sens: inactive; RecA splice inh: inactive; FBA Mtb inh: inactive; Mtb UGM inh: inactive; GDH-TPI inh: 34.8; Rv3671c protease: inactive

Results for O=C(Cn1ccc(=O)[nH]c1=O)Nc1nccs1 ?
FBA Mtb inh: inactive; GDH-TPI inh: inactive

How did COc1cc2oc3cc(C)oc(=O)c3c2cc1OC do in these assays?
Mtb bLac sens: inactive; RecA splice inh: inactive; FBA Mtb inh: 142; Mtb UGM inh: inactive; GDH-TPI inh: inactive; Rv3671c protease: inactive
